# Compounds without any hit were thinned out: in the full panel of roughly 79,000, 15% have a hit. A number with no mark means an inactive call. Calls of active or inactive are those of the source. Cut-off read from the data, not from the text of the source: active = growth inhibition above about 70%; inactive = the rest.
# Assays:
# [1] = NCI Yeast Anticancer Drug Screen. Data for the wt1 strain (AID 149);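 note: 0% = growth of vehicle-treated wt1 cultures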; details: S. cerevisiae wt1 strain (SPY 50644) growth inhibition, active compounds read high
# Outline: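 The wt1 strain was treated with compounds, and growth was compared with vehicle-treated cultures to give inhibition.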
# [2] = NCI Yeast Anticancer Drug Screen. Data for the mgt1 strain (AID 153); details: S. cerevisiae mgt1 mutant growth inhibition, active compounds read high
# Outline: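 Measured: inhibition of mgt1 yeast growth by compound, normalized to vehicle-treated cultures.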
# [3] = NCI Yeast Anticancer Drug Screen. Data for the rad50 strain (AID 155);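 note: 0% = growth of vehicle-only cultures of the same strain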; details: S. cerevisiae rad50 strain growth inhibition, active compounds read high
# Outline: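 Cells are treated with compound, grown, and their growth is then scored against vehicle-only cultures of the same repair-deficient yeast strain.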
# [4] = NCI Yeast Anticancer Drug Screen. Data for the mec2-1 strain (AID 157); details: S. cerevisiae mec2-1 strain, active compounds read high
# Outline: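 Using mec2-1 yeast: add compound, measure growth, express inhibition versus vehicle-treated cultures.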
# [5] = NCI Yeast Anticancer Drug Screen. Data for the rad14 strain (AID 159);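 note: 0% = growth of vehicle-treated control cultures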; details: S. cerevisiae rad14 strain growth inhibition, active compounds read high
# Outline: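 Readout: yeast growth inhibition, referenced to vehicle-only cultures. Strain bears a defined alteration in DNA damage repair.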
# [6] = NCI Yeast Anticancer Drug Screen. Data for the sgs1 mgt1 strain (AID 161);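 note: 0% = growth of cultures given vehicle only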; details: S. cerevisiae sgs1 mgt1 strain, active compounds read high
# Outline: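 Compounds are added to genetically altered yeast, and growth is compared with cultures given vehicle alone to give percent inhibition.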
# [7] = NCI Yeast Anticancer Drug Screen. Data for the CLN2oe strain (AID 163);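 note: 0% = growth of vehicle-only control cultures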; details: S. cerevisiae CLN2oe strain, active compounds read high
# Outline: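 Whole-cell yeast growth assay. A strain engineered for altered cell-cycle control received compound, and inhibition relative to vehicle-treated cultures was recorded.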
# [8] = NCI Yeast Anticancer Drug Screen. Data for the cln2 rad14 strain (AID 165);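 note: 0% = growth equal to vehicle treated cultures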; details: S. cerevisiae cln2 rad14 strain, active compounds read high
# Outline: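 Yeast strain cln2 rad14, bearing defects in cell cycle control and DNA repair, serves as the test system; values reflect growth inhibition compared with vehicle.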
# [9] = NCI Yeast Anticancer Drug Screen. Data for the bub3 strain (AID 167); details: S. cerevisiae bub3 mutant strain, active compounds read high
# Outline: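 Part of a panel of yeast mutants defective in DNA damage repair or cell cycle regulation. Each strain is grown with compound, and inhibition is calculated relative to solvent-treated cultures.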
# [10] = NCI Yeast Anticancer Drug Screen. Data for the wt2 strain (AID 169);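 note: 0% = growth of vehicle-treated yeast cultures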; details: S. cerevisiae wt2 strain growth inhibition, active compounds read high
# Outline: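 Treated yeast vs. vehicle-treated yeast: growth inhibition determined.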
# [11] = NCI Yeast Anticancer Drug Screen. Data for the mlh1 strain (AID 171);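 note: 0% = growth of vehicle-treated control cultures of the same strain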; details: S. cerevisiae mlh1 strain growth inhibition, active compounds read high
# Outline: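 A yeast strain with a defined genetic lesion serves as the test organism. Cultures receive compound or vehicle, and growth is measured.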
# [12] = NCI Yeast Anticancer Drug Screen. Data for the sgs1 strain (AID 173);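 note: 0% = growth of vehicle-only control cultures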; details: S. cerevisiae sgs1 mutant, active compounds read high
# Outline: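 A genetically defined yeast mutant is incubated with the test compound, and its growth is compared to that of the same strain given vehicle.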
# [13] = NCI Yeast Anticancer Drug Screen. Data for the mlh1 rad18 strain (AID 175); details: S. cerevisiae mlh1 rad18 strain growth inhibition, active compounds read high
# Outline: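 Steps: expose repair-defective yeast to compound; measure growth; express inhibition against vehicle-treated controls.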
# [14] = NCI Yeast Anticancer Drug Screen. Data for the rad18 strain (AID 177); details: S. cerevisiae rad18 mutant growth inhibition, active compounds read high
# Outline: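 Measured value is growth inhibition of a yeast strain bearing a DNA repair alteration, referenced to vehicle-treated cells.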
# [15] = NCI Yeast Anticancer Drug Screen. Data for the rad52 strain (AID 147);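 note: 0% = growth of vehicle-treated control cultures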; details: S. cerevisiae rad52 mutant growth inhibition, active compounds read high
# Outline: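 Here a repair-compromised yeast strain receives each compound; its growth is then quantified and normalised to vehicle-only controls.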
# [16] = NCI Yeast Anticancer Drug Screen. Data for the rad50EPP+ strain (AID 151);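 note: 0% = growth of vehicle-treated control cultures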; details: S. cerevisiae rad50 mutant strain, active compounds read high
# Outline: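 Read-out is yeast growth inhibition relative to vehicle; cells used were the rad50EPP+ strain.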
# [17] = at 5.0 µM (retest, dose inferred, filed as 0.5)
# [18] = at 50.0 µM (retest, dose inferred, filed as 5.0)
structure (smiles),measurement,setting,value
CCOP(=O)(OCC)/C(C#N)=C/c1ccc(-c2ccc(F)cc2F)o1,growth inhibition,[1]; at 1.2 µM,-2%
same,growth inhibition,[1]; at 3.7 µM,-2%
same,growth inhibition,[1]; at 11.0 µM,-2%
same,growth inhibition,[1]; at 33.0 µM,-4%
same,growth inhibition,[1]; at 100.0 µM,-1%
same,growth inhibition,[2]; at 1.2 µM,-5%
same,growth inhibition,[2]; at 3.7 µM,-4%
same,growth inhibition,[2]; at 11.0 µM,0%
same,growth inhibition,[2]; at 33.0 µM,-10%
same,growth inhibition,[2]; at 100.0 µM,0%
same,growth inhibition,[3]; at 1.2 µM,2%
same,growth inhibition,[3]; at 3.7 µM,2%
same,growth inhibition,[3]; [17],75% (active)
same,growth inhibition,[3]; at 11.0 µM,-9%
same,growth inhibition,[3]; at 33.0 µM,3%
same,growth inhibition,[3]; [18],99% (active)
same,growth inhibition,[3]; at 50.0 µM,39.8%
same,growth inhibition,[3]; at 100.0 µM,5%
same,growth inhibition,[4]; at 1.2 µM,2%
same,growth inhibition,[4]; at 3.7 µM,-4%
same,growth inhibition,[4]; [17],19%
same,growth inhibition,[4]; at 11.0 µM,-4%
same,growth inhibition,[4]; at 33.0 µM,-6%
same,growth inhibition,[4]; [18],99% (active)
same,growth inhibition,[4]; at 50.0 µM,70.8% (active)
same,growth inhibition,[4]; at 100.0 µM,-1%
same,growth inhibition,[5]; at 1.2 µM,-1%
same,growth inhibition,[5]; at 3.7 µM,-1%
same,growth inhibition,[5]; at 11.0 µM,-2%
same,growth inhibition,[5]; at 33.0 µM,-3%
same,growth inhibition,[5]; at 100.0 µM,1%
same,growth inhibition,[6]; [17],35%
same,growth inhibition,[6]; [18],99% (active)
same,growth inhibition,[6]; at 50.0 µM,63.1%
same,growth inhibition,[7]; at 1.2 µM,-1%
same,growth inhibition,[7]; at 3.7 µM,1%
same,growth inhibition,[7]; at 11.0 µM,-6%
same,growth inhibition,[7]; at 33.0 µM,-7%
same,growth inhibition,[7]; at 100.0 µM,-1%
same,growth inhibition,[8]; [17],16%
same,growth inhibition,[8]; [18],99% (active)
same,growth inhibition,[8]; at 50.0 µM,60.6%
same,growth inhibition,[9]; at 1.2 µM,-7%
same,growth inhibition,[9]; at 3.7 µM,-1%
same,growth inhibition,[9]; [17],26%
same,growth inhibition,[9]; at 11.0 µM,4%
same,growth inhibition,[9]; at 33.0 µM,-3%
same,growth inhibition,[9]; [18],99% (active)
same,growth inhibition,[9]; at 50.0 µM,74.8% (active)
same,growth inhibition,[9]; at 100.0 µM,-2%
same,growth inhibition,[10]; at 1.2 µM,-2%
same,growth inhibition,[10]; at 3.7 µM,0%
same,growth inhibition,[10]; at 11.0 µM,-1%
same,growth inhibition,[10]; at 33.0 µM,1%
same,growth inhibition,[10]; at 100.0 µM,1%
same,growth inhibition,[11]; at 1.2 µM,-1%
same,growth inhibition,[11]; at 3.7 µM,-7%
same,growth inhibition,[11]; at 11.0 µM,3%
same,growth inhibition,[11]; at 33.0 µM,0%
same,growth inhibition,[11]; at 100.0 µM,-1%
same,growth inhibition,[12]; at 1.2 µM,-2%
same,growth inhibition,[12]; at 3.7 µM,-4%
same,growth inhibition,[12]; at 11.0 µM,-3%
same,growth inhibition,[12]; at 33.0 µM,-4%
same,growth inhibition,[12]; at 100.0 µM,-1%
same,growth inhibition,[13]; [17],60%
same,growth inhibition,[13]; [18],99% (active)
same,growth inhibition,[13]; at 50.0 µM,41.4%
same,growth inhibition,[14]; at 1.2 µM,-3%
same,growth inhibition,[14]; at 3.7 µM,-2%
same,growth inhibition,[14]; at 11.0 µM,-2%
same,growth inhibition,[14]; at 33.0 µM,-19%
same,growth inhibition,[14]; at 100.0 µM,2%
[N-]=[N+]=NC1(c2ccccc2)C(=O)Nc2ccccc2C1=O (stereo unspecified),growth inhibition,[15]; at 1.2 µM,-2%
same,growth inhibition,[15]; at 3.7 µM,0%
same,growth inhibition,[15]; at 11.0 µM,4%
same,growth inhibition,[15]; at 33.0 µM,20%
same,growth inhibition,[15]; at 100.0 µM,49%
same,growth inhibition,[16]; at 1.2 µM,0%
same,growth inhibition,[16]; at 3.7 µM,3%
same,growth inhibition,[16]; at 11.0 µM,6%
same,growth inhibition,[16]; at 33.0 µM,9%
same,growth inhibition,[16]; at 100.0 µM,7%
same,growth inhibition,[2]; at 1.2 µM,-3%
same,growth inhibition,[2]; at 3.7 µM,-6%
same,growth inhibition,[2]; at 11.0 µM,8%
same,growth inhibition,[2]; at 33.0 µM,2%
same,growth inhibition,[2]; at 100.0 µM,27%
same,growth inhibition,[3]; at 1.2 µM,-4%
same,growth inhibition,[3]; at 3.7 µM,-2%
same,growth inhibition,[3]; [17],-4%
same,growth inhibition,[3]; at 11.0 µM,-20%
same,growth inhibition,[3]; at 33.0 µM,17%
same,growth inhibition,[3]; [18],14%
same,growth inhibition,[3]; at 50.0 µM,67%
same,growth inhibition,[3]; at 100.0 µM,37%
same,growth inhibition,[4]; at 1.2 µM,2%
same,growth inhibition,[4]; at 3.7 µM,2%
same,growth inhibition,[4]; [17],-23%
same,growth inhibition,[4]; at 11.0 µM,6%
same,growth inhibition,[4]; at 33.0 µM,19%
same,growth inhibition,[4]; [18],1%
same,growth inhibition,[4]; at 50.0 µM,81.3% (active)
same,growth inhibition,[4]; at 100.0 µM,33%
same,growth inhibition,[6]; [17],-20%
same,growth inhibition,[6]; [18],16%
same,growth inhibition,[6]; at 50.0 µM,67.7%
same,growth inhibition,[7]; at 1.2 µM,-5%
same,growth inhibition,[7]; at 3.7 µM,-5%
same,growth inhibition,[7]; at 11.0 µM,3%
same,growth inhibition,[7]; at 33.0 µM,35%
same,growth inhibition,[7]; at 100.0 µM,61%
same,growth inhibition,[8]; [17],-3%
same,growth inhibition,[8]; [18],29%
same,growth inhibition,[8]; at 50.0 µM,81.1% (active)
same,growth inhibition,[9]; at 1.2 µM,-4%
same,growth inhibition,[9]; at 3.7 µM,-1%
same,growth inhibition,[9]; [17],-28%
same,growth inhibition,[9]; at 11.0 µM,18%
same,growth inhibition,[9]; at 33.0 µM,41%
same,growth inhibition,[9]; [18],61%
same,growth inhibition,[9]; at 50.0 µM,75.5% (active)
same,growth inhibition,[9]; at 100.0 µM,59%
same,growth inhibition,[10]; at 1.2 µM,-3%
same,growth inhibition,[10]; at 3.7 µM,-2%
same,growth inhibition,[10]; at 11.0 µM,1%
same,growth inhibition,[10]; at 33.0 µM,13%
same,growth inhibition,[10]; at 100.0 µM,22%
same,growth inhibition,[11]; at 1.2 µM,-2%
same,growth inhibition,[11]; at 3.7 µM,-5%
same,growth inhibition,[11]; at 11.0 µM,1%
same,growth inhibition,[11]; at 33.0 µM,12%
same,growth inhibition,[11]; at 100.0 µM,17%
same,growth inhibition,[12]; at 1.2 µM,-1%
same,growth inhibition,[12]; at 3.7 µM,2%
same,growth inhibition,[12]; at 11.0 µM,9%
same,growth inhibition,[12]; at 33.0 µM,27%
same,growth inhibition,[12]; at 100.0 µM,39%
same,growth inhibition,[13]; [17],-22%
same,growth inhibition,[13]; [18],46%
same,growth inhibition,[13]; at 50.0 µM,58%
same,growth inhibition,[14]; at 1.2 µM,-2%
same,growth inhibition,[14]; at 3.7 µM,1%
same,growth inhibition,[14]; at 11.0 µM,7%
same,growth inhibition,[14]; at 33.0 µM,19%
same,growth inhibition,[14]; at 100.0 µM,50%
